Data on three compounds can be found in PubChem BioAssay (EPA / NIEHS).

Activity calls are given as the source filed them. Rule for the calls: active = hit-call score of the fitted dose curve at least 0.9, where 1 is the maximum; inactive = score below 0.9.

Experiment [1] is described as follows: CEETOX_H295R_PROG: CeeTox H295R High-throughput Steroidogenesis Assay for Progesterone (PROG) (AID 2283442). The conditions noted are these: actives raise or lower the signal. A digest of the protocol: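 H295R adrenal cells prestimulated 48 h with 10 uM forskolin, then exposed 48 h to test chemical in 0.1% DMSO. Progesterone in medium quantified by HPLC-MS/MS after MTBE extraction; viability checked by MTT in same wells.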

Read-out in experiment [2]: Tumor necrosis factor receptor superfamily member 6 (Homo sapiens) (UniProt P25445)
Kind of experiment: LTEA_HepaRG_FAS: Life Technologies and Expression Analysis (LTEA) Assay for Fas cell surface death receptor (FAS) using HepaRG (AID 2283447). The conditions noted are these: mRNA level, 48 h; actives raise or lower the signal. A digest of the protocol: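 FAS transcript level was measured by TaqMan qRT-PCR against three housekeeping genes after 48 h chemical exposure. Cells were HepaRG, 0.5% DMSO vehicle, with a top concentration of 100 uM and half-log dilutions over eight points, in duplicate.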

Read-out in experiment [3]: Fatty acid synthase (Homo sapiens) (UniProt P49327)
Kind of experiment: LTEA_HepaRG_FASN: Life Technologies and Expression Analysis (LTEA) Assay for Fatty Acid Synthase (FASN) using HepaRG (AID 2283448). The following applies: mRNA level, 48 h; actives raise or lower the signal. A digest of the protocol: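 FASN transcript measured by TaqMan qRT-PCR, normalised to three housekeeping genes, after 48 h chemical exposure of HepaRG cells. Eight-point half-log series from 100 uM in 0.5% DMSO, duplicates; gain or loss fitted against vehicle.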

Read-out in experiment [4]: Cyclin D2 (CCND2), CCND2 (gene 894)
As to the kind of experiment: LTEA_HepaRG_CCND2: Life Technologies and Expression Analysis (LTEA) Assay for Cyclin D2 (CCND2) using HepaRG (AID 2283449). The conditions noted are these: mRNA level, 48 h; actives raise or lower the signal. A digest of the protocol: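 CCND2 transcript levels, quantified by qRT-PCR and normalised to three housekeeping genes, were fitted bidirectionally against 0.5% DMSO. HepaRG cultures were dosed 48 h in duplicate with an 8-point half-log series up to 100 uM.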

Read-out in experiment [5]: Cyclin Dependent Kinase Inhibitor 1A (CDKN1A), CDKN1A (gene 1026)
As to the kind of experiment: LTEA_HepaRG_CDKN1A: Life Technologies and Expression Analysis (LTEA) Assay for Cyclin Dependent Kinase Inhibitor 1A (CDKN1A) using HepaRG (AID 2283450). The conditions noted are these: mRNA level, 48 h; actives raise or lower the signal. A digest of the protocol: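 Differentiated HepaRG cells in serum-free induction medium, exposed 48 h in duplicate to eight half-log concentrations up to 100 uM in 0.5% DMSO. mRNA measured by TaqMan qRT-PCR, normalized to ACTB, GAPDH, POLR2A; bidirectional fit versus DMSO.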

Read-out in experiment [6]: Cyclin D1 (CCND1), CCND1 (gene 595)
As to the kind of experiment: LTEA_HepaRG_CCND1: Life Technologies and Expression Analysis (LTEA) Assay for Cyclin D1 (CCND1) using HepaRG (AID 2283451). The following applies: mRNA level, 48 h; actives raise or lower the signal. A digest of the protocol:
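Differentiated HepaRG cells exposed 48 h in serum-free induction medium to eight half-log concentrations from 100 uM top, 0.5% DMSO, duplicates. CCND1 mRNA measured by Fluidigm TaqMan qRT-PCR, normalised to ACTB, GAPDH, POLR2A; bidirectional fit.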

Read-out in experiment [7]: flavin-containing dimethylaniline monooxygenases 3 (FMO3), FMO3 (gene 2328)
As to the kind of experiment: LTEA_HepaRG_FMO3: Life Technologies and Expression Analysis (LTEA) Assay for flavin-containing dimethylaniline monooxygenases 3 (FMO3) using HepaRG (AID 2283453). The conditions noted are these: mRNA level, 48 h; actives raise or lower the signal. A digest of the protocol:
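FMO3 transcript quantified by TaqMan qRT-PCR against three housekeeping genes after 48 h chemical exposure of HepaRG cells. Eight-point half-log series, top 100 uM, 0.5% DMSO vehicle; phenobarbital 1mM induction control; up- or down-regulation fitted.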

Read-out in experiment [8]: CFLAR gene, CFLAR (gene 8837)
As to the kind of experiment: LTEA_HepaRG_CFLAR: Life Technologies and Expression Analysis (LTEA) Assay for CFLAR gene using HepaRG (AID 2283455). The following applies: mRNA level, 48 h; actives raise or lower the signal. A digest of the protocol: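 Transcript level by qRT-PCR (normalized to ACTB, GAPDH and POLR2A) after 48 h chemical exposure of HepaRG cells, top concentration 100 uM with half-log steps, 0.5% DMSO vehicle, duplicates; fitted bidirectionally against DMSO baseline.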

Read-out in experiment [9]: growth arrest and DNA damage 45 (GADD45A), GADD45A (gene 1647)
Kind of experiment: LTEA_HepaRG_GADD45A: Life Technologies and Expression Analysis (LTEA) Assay for growth arrest and DNA damage 45 (GADD45A) using HepaRG (AID 2283458). The following applies: mRNA level, 48 h; actives raise or lower the signal. A digest of the protocol:
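GADD45A expression was measured by TaqMan qRT-PCR against three housekeeping genes (ACTB, GAPDH, POLR2A) after 48 h treatment of HepaRG cells. Eight-point half-log series up to 100 uM in 0.5% DMSO, run in duplicate.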

Read-out in experiment [10]: Forkhead box O3 (FOXO3), FOXO3 (gene 2309)
As to the kind of experiment: LTEA_HepaRG_FOXO3: Life Technologies and Expression Analysis (LTEA) Assay for Forkhead box O3 (FOXO3) using HepaRG (AID 2283459). The following applies: mRNA level, 48 h; actives raise or lower the signal. The procedure, abridged: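 FOXO3 transcript measured by qRT-PCR (normalized to ACTB, GAPDH, POLR2A) after 48 h exposure of HepaRG cells in serum-free induction medium. Duplicates, eight half-log concentrations up to 100 uM, 0.5% DMSO; gain or loss fitted against DMSO.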

Read-out in experiment [11]: ABC Transporter (ABCB1), ABCB1 (gene 5243)
Kind of experiment: LTEA_HepaRG_ABCB1: Life Technologies and Expression Analysis (LTEA) Assay for ABC Transporter (ABCB1) using HepaRG (AID 2283460). The following applies: mRNA level, 48 h; actives raise or lower the signal. The procedure, abridged: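 ABCB1 transcript level measured by TaqMan qRT-PCR against three housekeeping genes after 48 h chemical exposure of differentiated HepaRG cells. Top concentration 100 uM, half-log steps, eight points, 0.5% DMSO vehicle; bidirectional fit relative to DMSO.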

Read-out in experiment [12]: growth arrest and DNA damage 45 (GADD45B), GADD45B (gene 4616)
As to the kind of experiment: LTEA_HepaRG_GADD45B: Life Technologies and Expression Analysis (LTEA) Assay for growth arrest and DNA damage 45 (GADD45B) using HepaRG (AID 2283461). The following applies: mRNA level, 48 h; actives raise or lower the signal. A digest of the protocol: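 Differentiated human HepaRG cells in serum-free induction medium exposed 48 h in duplicate to eight concentrations, top 100 uM, half-log steps, 0.5% DMSO. GADD45B mRNA by TaqMan qRT-PCR, normalized to ACTB, GAPDH, POLR2A; bidirectional fit versus DMSO.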

Read-out in experiment [13]: ABC Transporter (ABCB11), ABCB11 (gene 8647)
As to the kind of experiment: LTEA_HepaRG_ABCB11: Life Technologies and Expression Analysis (LTEA) Assay for ABC Transporter (ABCB11) using HepaRG (AID 2283463). The conditions noted are these: mRNA level, 48 h; actives raise or lower the signal. A digest of the protocol:
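ABCB11 transcript levels quantified by TaqMan qRT-PCR against three housekeeping genes after 48 h chemical exposure of HepaRG cultures. Concentrations up to 100 uM in half-log steps, 0.5% DMSO vehicle; both induction and suppression scored.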

Experiment [14] can be described thus: CEETOX_H295R_ESTRADIOL: CeeTox H295R High-throughput Steroidogenesis Assay for Estradiol (AID 2283440).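 Note: estradiol secreted into medium quantified by LC-MS/MS after dansyl derivatisation.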 The conditions noted are these: actives raise or lower the signal. A digest of the protocol:
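H295R cells pre-stimulated 48 h with 10 uM forskolin, then exposed 48 h to chemical in 0.1% DMSO. Medium estradiol quantified by MTBE extraction, dansyl derivatisation and HPLC-MS/MS; bidirectional fit versus DMSO; MTT viability required >/=70%.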

A short description of experiment [15]: CEETOX_H295R_ESTRONE: CeeTox H295R High-throughput Steroidogenesis Assay for Estrone (AID 2283441). The following applies: actives raise or lower the signal. The procedure, abridged: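 Estrone secreted into medium quantified by LC-MS/MS after dansyl chloride derivatization, following 48 h chemical exposure (0.1% DMSO final) of forskolin-prestimulated (10 uM, 48 h) H295R cells; gain or loss fitted against DMSO; MTT viability in same wells.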

Read-out in experiment [16]: Forkhead box O1 (FOXO1), FOXO1 (gene 2308)
As to the kind of experiment: LTEA_HepaRG_FOXO1: Life Technologies and Expression Analysis (LTEA) Assay for Forkhead box O1 (FOXO1) using HepaRG (AID 2283456). The conditions noted are these: mRNA level, 48 h; actives raise or lower the signal. A digest of the protocol:
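FOXO1 transcript quantified by qRT-PCR after 48 h chemical exposure (top 100 uM, half-log steps, 0.5% DMSO) of HepaRG cells, housekeeping-normalized (ACTB/GAPDH/POLR2A). Changes fitted in both directions relative to vehicle.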

Read-out in experiment [17]: ABC Transporter (ABCC3), ABCC3 (gene 8714)
As to the kind of experiment: LTEA_HepaRG_ABCC3: Life Technologies and Expression Analysis (LTEA) Assay for ABC Transporter (ABCC3) using HepaRG (AID 2283462). The conditions noted are these: mRNA level, 48 h; actives raise or lower the signal. The procedure, abridged: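 Differentiated human HepaRG cells exposed 48 h in serum-free induction medium, 0.5% DMSO vehicle, 8-point half-log series to 100 uM in duplicate. ABCC3 mRNA by qRT-PCR, normalised to ACTB, GAPDH, POLR2A; bidirectional fit vs DMSO.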

Sequence of Fatty acid synthase (Homo sapiens) (P49327 whole entry, looked up): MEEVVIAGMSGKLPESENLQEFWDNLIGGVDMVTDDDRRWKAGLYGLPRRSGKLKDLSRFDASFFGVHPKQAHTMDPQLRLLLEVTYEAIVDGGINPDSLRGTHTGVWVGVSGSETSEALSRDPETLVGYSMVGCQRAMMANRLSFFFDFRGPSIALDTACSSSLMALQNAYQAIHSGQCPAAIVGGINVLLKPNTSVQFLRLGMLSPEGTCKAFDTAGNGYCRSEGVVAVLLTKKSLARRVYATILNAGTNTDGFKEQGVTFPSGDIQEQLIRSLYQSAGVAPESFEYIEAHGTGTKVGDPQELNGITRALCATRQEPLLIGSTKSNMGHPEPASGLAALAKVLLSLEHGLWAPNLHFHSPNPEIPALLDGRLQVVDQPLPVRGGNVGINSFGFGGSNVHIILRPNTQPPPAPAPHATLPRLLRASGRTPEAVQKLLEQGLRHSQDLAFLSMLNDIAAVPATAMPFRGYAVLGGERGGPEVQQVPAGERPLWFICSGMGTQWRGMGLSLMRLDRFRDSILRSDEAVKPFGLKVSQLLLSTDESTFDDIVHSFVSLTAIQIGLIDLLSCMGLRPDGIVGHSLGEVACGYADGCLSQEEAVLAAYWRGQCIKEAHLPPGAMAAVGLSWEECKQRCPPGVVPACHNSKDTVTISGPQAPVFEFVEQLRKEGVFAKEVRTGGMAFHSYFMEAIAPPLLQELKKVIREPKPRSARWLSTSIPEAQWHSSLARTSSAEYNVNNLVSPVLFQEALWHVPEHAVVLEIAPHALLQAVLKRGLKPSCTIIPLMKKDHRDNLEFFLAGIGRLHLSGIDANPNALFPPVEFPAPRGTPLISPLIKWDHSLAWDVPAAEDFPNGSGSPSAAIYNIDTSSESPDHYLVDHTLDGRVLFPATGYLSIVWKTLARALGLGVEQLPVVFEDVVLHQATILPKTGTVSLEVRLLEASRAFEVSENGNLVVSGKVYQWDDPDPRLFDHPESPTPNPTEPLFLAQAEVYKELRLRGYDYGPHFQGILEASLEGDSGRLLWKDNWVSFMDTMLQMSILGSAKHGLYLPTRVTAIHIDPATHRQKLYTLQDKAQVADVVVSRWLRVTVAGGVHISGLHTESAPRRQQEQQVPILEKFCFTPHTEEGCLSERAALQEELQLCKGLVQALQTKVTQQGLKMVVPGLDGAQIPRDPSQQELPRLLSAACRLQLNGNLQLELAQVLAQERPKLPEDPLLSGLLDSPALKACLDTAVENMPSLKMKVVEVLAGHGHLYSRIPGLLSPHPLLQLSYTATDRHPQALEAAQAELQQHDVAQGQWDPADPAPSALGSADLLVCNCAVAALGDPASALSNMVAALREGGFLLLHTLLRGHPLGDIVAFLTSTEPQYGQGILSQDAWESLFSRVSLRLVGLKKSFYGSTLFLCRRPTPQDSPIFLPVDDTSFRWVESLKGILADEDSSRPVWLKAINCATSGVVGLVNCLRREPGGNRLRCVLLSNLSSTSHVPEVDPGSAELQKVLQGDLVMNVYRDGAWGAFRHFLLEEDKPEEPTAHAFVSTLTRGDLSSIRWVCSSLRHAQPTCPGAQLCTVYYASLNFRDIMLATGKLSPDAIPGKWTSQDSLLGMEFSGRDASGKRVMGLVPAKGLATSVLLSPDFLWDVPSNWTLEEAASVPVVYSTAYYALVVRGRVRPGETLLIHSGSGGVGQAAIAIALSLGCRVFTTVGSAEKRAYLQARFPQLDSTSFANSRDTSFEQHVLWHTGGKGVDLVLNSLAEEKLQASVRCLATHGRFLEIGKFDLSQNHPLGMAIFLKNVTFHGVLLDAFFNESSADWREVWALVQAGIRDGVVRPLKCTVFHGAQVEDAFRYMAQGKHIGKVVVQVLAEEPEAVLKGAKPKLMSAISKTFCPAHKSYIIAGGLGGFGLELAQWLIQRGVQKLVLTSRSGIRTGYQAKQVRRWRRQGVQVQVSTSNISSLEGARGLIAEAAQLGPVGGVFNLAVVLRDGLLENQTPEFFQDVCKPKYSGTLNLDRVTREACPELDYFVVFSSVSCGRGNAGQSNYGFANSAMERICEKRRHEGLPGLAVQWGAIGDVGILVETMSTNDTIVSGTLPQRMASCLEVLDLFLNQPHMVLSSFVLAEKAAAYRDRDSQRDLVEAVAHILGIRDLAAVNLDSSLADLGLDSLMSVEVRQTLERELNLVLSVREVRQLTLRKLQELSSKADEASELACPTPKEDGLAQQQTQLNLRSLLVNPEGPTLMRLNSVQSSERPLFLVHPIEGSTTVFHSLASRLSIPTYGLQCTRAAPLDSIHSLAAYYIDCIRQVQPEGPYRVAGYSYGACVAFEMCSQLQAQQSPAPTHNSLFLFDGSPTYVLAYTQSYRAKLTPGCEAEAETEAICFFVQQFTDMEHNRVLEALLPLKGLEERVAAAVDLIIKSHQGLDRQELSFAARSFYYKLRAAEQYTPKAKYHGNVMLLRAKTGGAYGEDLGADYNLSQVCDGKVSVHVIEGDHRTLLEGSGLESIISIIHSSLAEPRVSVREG

As to `C#C[C@]1(O)CC[C@H]2[C@@H]3CCC4=CC(=O)CC[C@@H]4[C@H]3CC[C@@]21CC`, the result in experiment [1], in experiment [2], in [3], in experiment [4], in experiment [5] and in experiment [6] was inactive. In addition, the result in [7], in [8], in [9], in experiment [10] and in experiment [12] was inactive. Moreover, the figures for the concentration at half-maximal activity (AC50) in experiment [11] and in experiment [13] were 0.156 µM (active) and 0.0365 µM (active), respectively.

Turning to `CCCCCOC(=O)COc1cc(N2C(=O)C3=C(CCCC3)C2=O)c(F)cc1Cl`, the call in [14], in [15], in experiment [1], in [2], in [3] and in experiment [4] was inactive. The compound was called inactive in experiment [5], in experiment [6], in experiment [7], in experiment [8], in [16] and in experiment [10]. Moreover, the outcome in experiment [11], in experiment [12] and in [13] was inactive.

As to `CCCCC(CC)CN1C(=O)C2C3C=CC(C3)C2C1=O` (stereo not drawn), the compound was classed as inactive in experiment [14], in experiment [15], in experiment [1], in [2], in [4] and in experiment [6]. Besides, the result in experiment [8], in [10] and in experiment [12] was inactive. In addition, the AC50 – broadly, the concentration giving half of the maximal activity seen – is 34.6 µM (active) in experiment [3]; 77.1 µM (active) in experiment [5]; 78.7 µM (active) in experiment [7]; 12.5 µM (active) in experiment [11]; 50 µM (active) in [17]; 89 µM (active) in experiment [13].
